# Reference: PubChem BioAssay AID1775 (NMMLSC, 2009)
# The whole screen tested about 220,000 compounds, of which about 820 (0.37%) were called active. This excerpt belongs to a sample that is enriched for actives. A number with no mark means an inactive call. Rule as the data show it: active = fluorescence above about 47; inactive = the rest.
# Assay: green autofluorescence of compounds with avidin beads – biophysical, 488/530 nm, flow cytometry, artefact control, profiling panel (AID 1775)
# Conditions: compound fluorescence 488/530 nm, at 10 µM, hits give high values
row,SMILES,fluorescence (KMESF)
1,CC(=O)c1cnc(-c2ccccc2)s1,9
2,Cn1c(SCc2c(F)cccc2Cl)nnc1-c1cnccn1,1
3,COc1cc(NC(=S)NNC(=O)CC(C)C)c(OC)cc1Cl,13
4,CN(C)c1ccc(/C=C/C(=O)c2ccc(C(C)(C)C)cc2)cc1[N+](=O)[O-],57 (active)
5,O=C(COc1cccc(-n2cnnn2)c1)NCCC1=CCCCC1,5
6,Cc1ccc(OCC(=O)Nc2nnc(-c3ccco3)s2)cc1,8
7,O=C1CC(N2CCN(c3ccc(F)cc3)CC2)C(=O)N1c1ccccc1 (stereo not given),9
8,CCCCN(Cc1ccccc1)C(=O)C1CCN(Cc2sccc2C)CC1,5
9,Cc1ccc(S(=O)(=O)/N=C(/NC(=S)Nc2c(C)n(C)n(-c3ccccc3)c2=O)c2ccccc2)cc1,53 (active)
10,CC1Cc2ccccc2N1S(=O)(=O)c1ccc(Cl)nc1 (stereo not given),4
11,Cc1ncoc1C(=O)N1CCCC(C(=O)c2ccc3c4c(cccc24)CC3)C1 (stereo not given),10
12,CCOC(=O)/C=C/CN(C(=O)OC(C)(C)C)S(=O)(=O)N1CC=CC1,9
13,O=C(Nc1ccccc1)c1cccnc1Nc1ccccc1,8
14,Fc1ccc(Cn2nnnc2C(c2cccs2)N2CCCCCC2)cc1 (stereo not given),62 (active)
15,CN1CCN(Cc2c(O)ccc3c2oc(=O)c2ccccc23)CC1,22
16,COc1cccc(-c2ccc(SCC(=O)N3CCN(c4ccccc4)CC3)nn2)c1,8
17,CC(NC(=O)c1ccc(N2CCNCC2)c([N+](=O)[O-])c1)C12CC3CC(CC(C3)C1)C2 (stereo not given),9
18,CSc1ccc(CN2C(=O)NC3(CCCCCC3)C2=O)cc1,50 (active)
19,O=C(CCCCCN1C(=O)c2cccc3cccc(c23)C1=O)NCc1ccco1,4
20,Cn1c(SCC(=O)N2CCCc3ccccc32)nc2ccccc2c1=O,4
21,O=C(COC(=O)Cn1cnc2ccccc2c1=O)NCc1ccccc1Cl,58 (active)
22,Cc1cc(=O)n2[nH]c(-c3sccc3-n3c(C)ccc3C)cc2n1,5
23,O=C(NC1CC1)c1ccc2c(c1)NC(=O)c1ccccc1S2,80 (active)
24,O=C(Nc1cccc(-c2nc3ccccc3[nH]2)c1)c1ccc(C(=O)Nc2cccc(-c3nc4ccccc4[nH]3)c2)cc1,151 (active)
25,O=C(/C=C/c1ccco1)Nc1cccc(-c2nc3ccccc3[nH]2)c1,9

row,SMILES,fluorescence (KMESF)
1,CCn1ccnc1CN1CCCC(C(=O)c2ccc3c4c(cccc24)CC3)C1 (stereo not given),8
2,N=C(N)SCc1cccc2ccccc12,68 (active)
3,COc1ccc(CCN2C(=O)N(c3ccc(OC)cc3)C(=O)C2CC(=O)Nc2ccc(OC)cc2)cc1 (stereo not given),6
4,COc1ccccc1NC(=O)CCCc1c[nH]c2ccccc12,257 (active)
5,Cc1ccc(C(=O)Nc2nnc(-c3ccncc3)s2)o1,9
6,CC(C)(C)OC(=O)N/N=C/c1cn(-c2ccccc2)nc1-c1cccnc1,13
7,O=C(O)CCC(=O)N(Cc1cccs1)Cc1cccs1,74 (active)
8,Cc1ccc(S(=O)(=O)N(C)CC(=O)NC2CCCC2)cc1,10
9,Cc1ccc(-c2cn(S(=O)(=O)c3cccc([N+](=O)[O-])c3)nc2N)cc1,2
10,CCCCCCCCCCCCC(NC(C)=O)(C(=O)OCC)C(=O)OCC,6
11,Cc1ccc(OCC(=O)Nc2ccc(-c3nnc(-c4ccco4)o3)cc2)cc1,50 (active)
12,O=C1CC(Cc2ccc(Cl)cc2)C(=O)N1c1cc(Cl)ccn1 (stereo not given),3
13,C=CC1C(OC2OC(CO)C(O)C(O)C2O)OC=C(C(=O)OC)C1CC1CC(=O)CC(CC(=O)CCc2ccc(O)cc2)O1 (stereo not given),8
14,Cc1ccnc(NC(=O)CCC(=O)N(CC(=O)NCCc2ccccc2)Cc2cccs2)c1,9
15,O=C(COC(=O)C12CC3CC(CC(C3)C1)C2)NCc1ccco1,56 (active)
16,CC1=CC(=C(C#N)c2nc3ccccc3s2)C=C(C)N1c1ccc(F)cc1F,9
17,OCCn1c(-c2ccccc2)csc1=Nc1ccccc1,3
18,COC(=O)CSc1ccc2nnc(CCNS(=O)(=O)c3ccc(C)cc3)n2n1,4
19,Cc1cc(NC(=O)CSc2nccn2-c2ccc([N+](=O)[O-])cc2)no1,25
20,COc1ccc(NC(=O)Cn2c(=O)n(Cc3ccco3)c(=O)c3ccccc32)cc1,36
21,Cc1ccccc1CN1CCN(C(=O)c2cccc(F)c2)CC1,4
22,CCN(CC)C(=O)CC(c1ccc2c(c1)OCO2)c1c(OC)cc(OC)c2c(-c3ccccc3)cc(=O)oc12 (stereo not given),8
23,COc1ccccc1NC(=O)C[n+]1ccccc1,10
24,Brc1ccc(CSc2ccc(-c3ccco3)nn2)cc1,13
25,Fc1cccc(Cl)c1CSc1ccc(-c2ccco2)nn1,49 (active)

row,SMILES,fluorescence (KMESF)
1,Cc1ccc2c(C)c(C(=O)N3CCC(N4CCC(C(=O)NC5CC5)CC4)CC3)oc2c1,8
2,COC(=O)c1cn(C(=O)c2ccc(Cl)cc2)c2ccccc12,4
3,O=C(NCc1cccs1)c1ccc(Br)o1,12
4,CN(C)S(=O)(=O)Oc1ccccc1C(=O)Nc1ccccc1Cl,81 (active)
5,COc1ccc(CCNC(=O)CN(c2ccccc2)S(C)(=O)=O)cc1,9
6,S=C(NCCc1ccccc1)NCc1ccccc1Cl,13
7,Cc1ccc(CN2C(=O)N/C(=C/c3cc(C)n(-c4ccccn4)c3C)C2=O)cc1,16
8,Cc1ccc(N/C=C/C(=O)c2ccccc2)cc1C,14
9,CC(C)CC(=O)N1CCC(O)(CS(=O)(=O)Cc2ccccc2)CC1,7
10,Cc1cccc(N2CC(C)Cn3c2nc2c3c(=O)n(CC(=O)OCc3ccccc3)c(=O)n2C)c1 (stereo not given),5
11,CC(C)Cn1c(CN(Cc2ccccc2)Cc2ccccc2)nc2c1c(=O)n(C)c(=O)n2C,8
12,COc1cc(CO)c(C2(CO)CCCC2)cc1OC,36
13,O=C(CN1C(=O)NC2(CCCCCC2)C1=O)NC1CC1,14
14,CCc1cccc(C)c1N(C(=O)Cn1c(CO)nc2ccccc21)C(C)COC (stereo not given),5
15,Fc1ccccc1C(c1nnnn1Cc1ccc2c(c1)OCO2)N1CCN(Cc2ccccc2)CC1 (stereo not given),5
16,Cc1nnc(Nc2ccccc2F)s1,5
17,CN(CC(=O)NC1CCCCC1)S(=O)(=O)c1ccc(Br)s1,32
18,O=C(Nc1ccccc1Cl)c1ccccc1S(=O)(=O)c1ccccc1[N+](=O)[O-],11
19,CC(C(=O)NC1CCCC1)N(c1ccc(Oc2ccccc2)cc1)S(C)(=O)=O (stereo not given),9
20,COC(=O)c1c(C(=O)OC)c(-c2cccc(C)c2)n2c1CS(=O)C2 (stereo not given),7
21,COC(=O)c1c(NC(=O)CN(c2ccc(C)c(C)c2)S(C)(=O)=O)sc2c1CCCC2,7
22,Cc1cc(Cl)ccc1NC(=S)N1CCC(C(N)=O)(N2CCCCC2)CC1,10
23,CC1CCc2c(c3ccccc3[nH]c2=O)O1 (stereo not given),57 (active)
24,O=C(NCc1csc(-c2cccs2)n1)C1CC1,2
25,CC(=O)Nc1ccc(NC(=O)COc2ccccc2C(=O)Nc2cccc(Cl)c2Cl)cc1,14

row,SMILES,fluorescence (KMESF)
1,CCOC(=O)CC(NC(=O)C1c2ccccc2Oc2ccccc21)c1ccc(C)cc1 (stereo not given),11
2,CC(=O)Nc1cccc(Oc2cc(C#N)c(C#N)cc2N2CCOCC2)c1,7
3,Oc1[nH]c2ccc(Br)cc2c1N=Nc1nn[nH]n1,4
4,C/C(=N/Nc1ccc(Cl)cc1)c1cnnc(-c2ccccc2)n1,21
5,O=C(CSc1ccc2nnc(-c3ccccc3)n2n1)N1CCCc2ccccc21,76 (active)
6,Cn1c(=O)c2c(ncn2CCc2ccccc2)n(C)c1=O,11
7,Nc1c(-c2ccc(F)cc2)cnc2ncnn12,76 (active)
8,O=C(NC(=S)Nc1ccc(S(=O)(=O)N2CCOCC2)cc1)c1ccccc1[N+](=O)[O-],10
9,Clc1ccc(C2CC(c3cccs3)n3ncnc3N2)cc1Cl (stereo not given),7
10,O=C(CN1CCN(c2ccc(Cl)cc2)CC1)N1CCCC1,13
11,CN(C)/C(=N\OC(=O)c1ccccc1)c1nonc1N,8
12,Cc1cc(C(=O)NCCc2ccc(Cl)cc2)n(-c2ccccc2)n1,6
13,Cc1c(NC(=S)Nc2ccccc2)c(=O)n(-c2ccccc2)n1C,4
14,Cc1cc(N2CCN(c3ccc(F)cc3)CC2)n2ncnc2n1,9
15,CCCc1nc(SCC(=O)Nc2ccc(S(=O)(=O)N(C)C)cc2)c2ccccc2n1,1
16,CCOCN(C(=O)Cn1c(C(C)O)nc2ccccc21)c1c(C)cccc1CC (stereo not given),57 (active)
17,Cc1[nH]nc(SCC(=O)NCC(C)C)c1[N+](=O)[O-],6
18,Cc1ccc(NC(=O)c2cccnc2C(=O)Nc2ccc(C)cc2)cc1,10
19,Cc1ccc(-c2noc(CCC(N)=O)n2)cc1,19
20,COc1cc(/C=C/C(=O)OCC(=O)N2CCOCC2)ccc1OCC#N,10
21,CCOc1ccc(-c2nnc(-c3ccco3)o2)cc1,8
22,COc1cccc(C(=O)N2CCCC(CCC(=O)NCc3ccc(F)c(F)c3)C2)c1 (stereo not given),8
23,CCN(CC(=O)Nc1cccc(S(N)(=O)=O)c1)Cc1nc2ccccc2c(=O)[nH]1,7
24,CN(C)c1ccc(/C=C/C(=O)c2ccc(O)cc2)cc1[N+](=O)[O-],6
25,O=C(CCc1ccccc1)NCCc1cccs1,6
